Inconclusive results are not listed. A number with no mark means an inactive call. The source made the active and inactive calls. Calls follow the shape of the dose curve; as a rule, active = well fitted cell-killing curve with a large enough effect; inconclusive = small, poorly fitted or top-dose-only effect, or effect the other way; inactive = no such curve, though single readings can be large or run the other way.
assay: Quantitative High-Throughput drug screen in 47 multiple myeloma cell lines against the NCATS MIPE library collection: UTMC2_PLB cell viability assay (AID 1919868); conditions: CellTiter-Glo ATP luminescence, 48 h; viability (% of DMSO control): at 45.8 µM (top of the series); also: nearly all actives have a fitted effect of over 55% in size;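 as to viability (% of DMSO control): 100% = DMSO-only wells and 0% = media-only wells without cells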
Summary of the method: (§1)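 Readout: median RLU from CellTiter-Glo after 5 min at room temperature. Preceding step was 48 h drug treatment of 500 cells/well at 37 °C, 5% CO2, with DMSO-only and media-only control wells.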
Potency is read from the fitted curve at half-maximal effect.

SMILES	Potency	viability (% of DMSO control)
CCC(C(=O)O)C1CCC(C)C(C(C)C(O)C(C)C(=O)C(CC)C2OC3(C=CC(O)[C@@]4(CC[C@](C)(C5CC[C@@](O)(CC)C(C)O5)O4)O3)C(C)CC2C)O1 (some centres not stated)	1320 nM (active)	–
CC(=O)[C@]1(O)Cc2c(O)c3c(c(O)c2[C@@H](O[C@H]2C[C@H](N)[C@@H](O)[C@H](C)O2)C1)C(=O)c1ccccc1C3=O	37.2 nM (active)	–
COc1cc(C=CC(=O)CC(=O)C=Cc2ccc(O)c(OC)c2)ccc1O	21500 nM (active)	–
CN(CC(=O)N(Cc1ccc(C2CCCCC2)cc1)c1ccc(C(=O)O)c(O)c1)S(=O)(=O)c1c(F)c(F)c(F)c(F)c1F	–	77% (active)
CC(C)(C)[C@H](NC(=O)c1ccc(N)c(Cl)c1)C(=O)N1CCC[C@@H]1C(=O)N[C@H](C#N)CC(=O)O	–	157% [at 3.51 µM]
Cn1cnc(=N)c2[nH]cnc21	93.5 nM (active)	–
COc1ccc2c(c1OC)C(=O)OC2[C@H]1c2c(cc3c(c2OC)OCO3)CCN1C (some centres not stated)	132 nM (active)	–
C#C[C@]1(O)CC[C@@H]2[C@@H]3CCC4=CC(=O)CC[C@@H]4[C@H]3CC[C@@]21CC	inactive	–
CC(=O)SCC(Cc1ccccc1)C(=O)NCC(=O)OCc1ccccc1 (configuration not stated)	1320 nM (active)	–
CCOc1cc2ncc(C#N)c(Nc3ccc(OCc4ccccn4)c(Cl)c3)c2cc1NC(=O)C=CCN(C)C	209 nM (active)	–
C=CC(=O)N1CCc2ccc(-n3c(=O)ccc4cnc5ccc(-c6cnn(C)c6)cc5c43)cc21	1050 nM (active)	–
N#CNC(=NCCCCCCOc1ccc(Cl)cc1)Nc1ccncc1	inactive	–
C[C@H]1COc2c(N3CCN(C)CC3)c(F)cc3c(=O)c(C(=O)O)cn1c23	inactive	–
Oc1cc(-c2nc(-c3ccccc3)[nH]c2-c2ccncc2)ccc1Cl	7430 nM (active)	–
COC[C@H](NC(=O)c1cnc(C)s1)C(=O)N[C@@H](COC)C(=O)N[C@@H](Cc1ccccc1)C(=O)[C@@]1(C)CO1	1050 nM (active)	–
CN(C)CCN1C(=O)c2cccc3cc(N)cc(c23)C1=O	5900 nM (active)	–
CCNC(=O)Nc1ccc(-c2nc3c(c(N4CCOC[C@H]4C)n2)CCN(C2COC2)C3)cc1	1180 nM (active)	–
COc1cc([C@@H]2c3cc4c(cc3[C@@H](O[C@@H]3O[C@@H]5CO[C@@H](c6cccs6)O[C@@H]5[C@H](O)[C@@H]3O)[C@H]3COC(=O)[C@H]23)OCO4)cc(OC)c1O	52.6 nM (active)	–
O=C(CCCCCCC(=O)Nc1cccnc1)NO	935 nM (active)	–
COc1cc([C@@H]2c3cc4c(cc3[C@H](O)[C@H]3COC(=O)[C@@H]23)OCO4)cc(OC)c1OC	209 nM (active)	–
CC(C)NC[C@@H](C(=O)N1CCN(c2ncnc3c2[C@H](C)C[C@H]3O)CC1)c1ccc(Cl)cc1	105 nM (active)	–
C[C@H](NCc1ccc(OCc2cccc(F)c2)cc1)C(N)=O	1180 nM (active)	–
COc1cccc2c1C(=O)c1c(O)c3c(c(O)c1C2=O)C[C@@](O)(C(=O)CO)C[C@@H]3O[C@H]1C[C@H](N)[C@H](OC2CCCCO2)[C@H](C)O1 (some centres not stated)	166 nM (active)	–
Nc1nc(N)c2nc(-c3cccc(O)c3)c(-c3cccc(O)c3)nc2n1	3720 nM (active)	–

assay: Quantitative High-Throughput drug screen in 47 multiple myeloma cell lines against the NCATS MIPE library collection: PE2_PLB cell viability assay (AID 1919869); conditions: PE2_PLB myeloma cells viability, ATP luminescence, 48 h; series mostly up to 45.8 µM; also: nearly all actives have a fitted effect of over 35% in size;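 as to viability (% of control): 100% = DMSO-only wells and 0% = cell-free media-only wells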
Summary of the method: as §1

SMILES	Potency	viability (% of control)
Cc1cc(O)c2c(c1)C(=O)c1cccc(O)c1C2=O	inactive	–
CCC(C(=O)O)C1CCC(C)C(C(C)C(O)C(C)C(=O)C(CC)C2OC3(C=CC(O)[C@@]4(CC[C@](C)(C5CC[C@@](O)(CC)C(C)O5)O4)O3)C(C)CC2C)O1 (some centres not stated)	2640 nM (active)	–
COc1cc(C=CC(=O)CC(=O)C=Cc2ccc(O)c(OC)c2)ccc1O	4810 nM (active)	–
CN(CC(=O)N(Cc1ccc(C2CCCCC2)cc1)c1ccc(C(=O)O)c(O)c1)S(=O)(=O)c1c(F)c(F)c(F)c(F)c1F	3320 nM (active)	–
CC(C)(C)[C@H](NC(=O)c1ccc(N)c(Cl)c1)C(=O)N1CCC[C@@H]1C(=O)N[C@H](C#N)CC(=O)O	–	118% [at 3.51 µM]
Cn1cnc(=N)c2[nH]cnc21	332 nM (active)	–
COc1ccc2c(c1OC)C(=O)OC2[C@H]1c2c(cc3c(c2OC)OCO3)CCN1C (some centres not stated)	372 nM (active)	–
C#C[C@]1(O)CC[C@@H]2[C@@H]3CCC4=CC(=O)CC[C@@H]4[C@H]3CC[C@@]21CC	inactive	–
COc1ccc(S(=O)(=O)Nc2cccnc2Nc2ccc(O)cc2)cc1	148 nM (active)	–
C=C(C)[C@@H]1CC[C@]2(C(=O)O)CC[C@]3(C)[C@H](CC[C@@H]4[C@@]5(C)CC[C@H](O)C(C)(C)[C@@H]5CC[C@]43C)[C@@H]12	inactive	–
CC(=O)OCC(=O)[C@@]1(O)CC[C@H]2[C@@H]3CCC4=CC(=O)CC[C@]4(C)[C@@H]3C(=O)C[C@@]21C	inactive	–
CC(=O)SCC(Cc1ccccc1)C(=O)NCC(=O)OCc1ccccc1 (configuration not stated)	935 nM (active)	–
C[C@H](CCC(=O)O)[C@H]1CC[C@H]2[C@@H]3[C@H](O)C[C@@H]4C[C@H](O)CC[C@]4(C)[C@@H]3CC[C@]12C	inactive	–
CCOc1cc2ncc(C#N)c(Nc3ccc(OCc4ccccn4)c(Cl)c3)c2cc1NC(=O)C=CCN(C)C	5260 nM (active)	–
c1cc(CN2CCCNCCNCCCNCC2)ccc1CN1CCCNCCNCCCNCC1	inactive	–
NC[C@H]1O[C@H](O[C@H]2[C@@H](O)[C@@H](O[C@H]3O[C@H](CO)[C@@H](O)[C@H](N)[C@@H]3O)[C@H](N)C[C@@H]2N)[C@H](N)C[C@H]1O	inactive	–
C[C@H]1COc2c(N3CCN(C)CC3)c(F)cc3c(=O)c(C(=O)O)cn1c23	inactive	–

SMILES	Potency	viability (% of control)
Oc1cc(-c2nc(-c3ccccc3)[nH]c2-c2ccncc2)ccc1Cl	5260 nM (active)	–
O=c1[nH]c(=O)n([C@H]2C[C@@H](O)[C@@H](CO)O2)cc1C=CBr	inactive	–
COC[C@H](NC(=O)c1cnc(C)s1)C(=O)N[C@@H](COC)C(=O)N[C@@H](Cc1ccccc1)C(=O)[C@@]1(C)CO1	83.3 nM (active)	–
CN(C)CCN1C(=O)c2cccc3cc(N)cc(c23)C1=O	20900 nM (active)	–
CCNC(=O)Nc1ccc(-c2nc3c(c(N4CCOC[C@H]4C)n2)CCN(C2COC2)C3)cc1	1180 nM (active)	–
COC(=O)[C@H](CCCN=C(N)N)NS(=O)(=O)c1ccc(C)cc1	inactive	–
COc1cc([C@@H]2c3cc4c(cc3[C@@H](O[C@@H]3O[C@@H]5CO[C@@H](c6cccs6)O[C@@H]5[C@H](O)[C@@H]3O)[C@H]3COC(=O)[C@H]23)OCO4)cc(OC)c1O	166 nM (active)	–
CCOC(=O)[C@H](CCc1ccccc1)N[C@@H](C)C(=O)N1[C@@H](C(=O)O)C[C@H]2CCC[C@@H]21	8330 nM (active)	–
CC(C)c1cnn2c(NCc3ccccc3)cc(NCCCCCCN)nc12	26400 nM (active)	–
O=C(CCCCCCC(=O)Nc1cccnc1)NO	7430 nM (active)	–
COc1cc([C@@H]2c3cc4c(cc3[C@H](O)[C@H]3COC(=O)[C@@H]23)OCO4)cc(OC)c1OC	148 nM (active)	–
NC(=O)N1CCC(CC(=O)N2CCC([C@H]3c4ncc(Br)cc4CCc4cc(Cl)cc(Br)c43)CC2)CC1	14800 nM (active)	–
C[C@H](NCc1ccc(OCc2cccc(F)c2)cc1)C(N)=O	2090 nM (active)	–
O=C(c1ccc(F)cc1)N1CCC[C@H](c2nc(-c3ccc(F)cc3)no2)C1	inactive	–
COc1cccc2c1C(=O)c1c(O)c3c(c(O)c1C2=O)C[C@@](O)(C(=O)CO)C[C@@H]3O[C@H]1C[C@H](N)[C@H](OC2CCCCO2)[C@H](C)O1 (some centres not stated)	1180 nM (active)	–
Nc1nc(N)c2nc(-c3cccc(O)c3)c(-c3cccc(O)c3)nc2n1	2960 nM (active)	–

Source: PubChem BioAssay (NCATS)
